Experimental data taken from publication PMC5540273 (PLoS ONE, 2017).

test system: AKT3; conditions: concentration: 1 μM, replicates: in singlicate; n = 1
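Also: KINOMEscan kinase panel screen.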

| Compound | %Inh |
| --- | --- |
| Nc1n[nH]c2ncc(-c3ccccc3)cc12 [SB-517081] | 0% |
| COc1cc(Nc2nccc(N3CCC(NC(=O)C4COc5ccccc5O4)C3)n2)cc(OC)c1OC (stereo not drawn) [GSK1379761] | 0% |
| COc1cc2ncn(-c3cc(OCCCc4ccccc4)c(C(N)=O)s3)c2cc1OC [GSK205189] | 0% |
| CCC(=O)c1c(-c2ccccc2)c2cc(Cl)ccc2c(=O)n1Cc1cc(C(=O)NC2CC2)n(C)n1 | 0% |
| C[C@@H]1CC[C@H](C(=O)NC2CCCCC2)CN1c1cc(-c2ccc3c(N)n[nH]c3c2)nc(N)n1 [GSK2291363] | 0% |
| CCc1ccc(-c2ccc3c(c2)-c2nn(C)cc2S(=O)(=O)N3C)cc1 | 0% |
| Cc1nnc(-c2ccc(C)c(-c3ccc(C(=O)O)cc3)c2)o1 [GW608005] | 0% |
| COc1cc(OC)cc(-c2cc3cnc(N)nc3nc2NC(=O)NC(C)(C)C)c1 | 24% |
| COC(=O)c1c(-c2ccccc2)c2cc(Br)ccc2c(=O)n1Cc1ccc(S(C)(=O)=O)cc1 | 0% |
| Cl.NS(=O)(=O)c1cccc(Nc2cc(-c3ccc(F)cc3)n[nH]2)c1 [GW824645] | 0% |
| CCC(=O)c1c(-c2ccccc2)c2cc(Cl)ccc2c(=O)n1Cc1cc(S(C)(=O)=O)n(CC(N)=O)n1 | 0% |
| COc1cc2nccc(Nc3ccc(OCc4ccc(NC(C)=O)cc4)cc3)c2cc1OC.Cl [GW440135] | 0% |
| COc1cccc(C2=C(Nc3cccc(C(=O)O)c3)C(=O)NC2=O)c1 [SB-390770] | 0% |
| CN1C(=O)C(Nc2cc(Cl)c(O)c(Cl)c2)=C(c2ccc(Cl)cc2)C1=O [SB-404321] | 0% |
| O=C(Nc1n[nH]c2cc(-c3ccccc3F)ccc12)C1CC1 [SB-733371] | 7% |
| COc1cc2nccc(Nc3cccc(Oc4ccccc4)c3)c2cc1OC.Cl [GW284543] | 0% |
| COc1cc2ncn(-c3cc(OCc4ccncc4)c(C(N)=O)s3)c2cc1OC [GSK336313] | 0% |
| Cc1ccc(Oc2ccc(Nc3ncnc4cc[nH]c34)cc2C)cn1 | 0% |

| Compound | %Inh |
| --- | --- |
| COc1ccc(-n2cnc3c(N)ncnc32)cc1 [SKF-97236] | 11% |
| O=C(NCCNc1ccnc(Nc2ccc(F)cc2)n1)Nc1ccc2c(c1)OCO2 [GSK1379882] | 0% |
| COc1ccc(-c2cc3c(C)nc(N)nc3n([C@H]3CC[C@H](O)CC3)c2=O)cn1 | 0% |
| O=C(Nc1ccc2c(c1)OCO2)NC1CCN(c2ccnc(NCc3ccc(F)cc3)n2)CC1 [GSK1379859] | 0% |
| O=c1cc(N2CCOCC2)nc2n(Cc3ccc(F)c(Cl)c3)ccn12 [GSK2297099] | 0% |
| CCC(=O)c1c(-c2ccccc2)c2cc(Cl)ccc2c(=O)n1Cc1ccc(C(=O)O)cc1 | 0% |
| CCS(=O)c1ccc(-c2coc3ccc(-c4nnc(C)o4)cc23)cc1 (stereo not drawn) | 0% |
| CC(C)(C)c1ccc(C(=O)Nc2cn3cc(-c4ccccc4)ccc3n2)cc1 | 0% |
| Nc1nc(N)c2nc(-c3ccccc3)[nH]c2n1 [SKF-12778] | 15% |
| Cc1nc(N(C)[C@H]2CN(C(=O)CC#N)CC[C@H]2C)c2cc[nH]c2n1 | 3% |
| CCC(=O)c1c(-c2ccccc2)c2cc(Cl)ccc2c(=O)n1Cc1cc(S(C)(=O)=O)n(CCC(C)(C)O)n1 | 17% |
| CCn1c(-c2nonc2N)nc2ccccc21 [SB-693162/GW549034] | 0% |
| CCn1c(-c2ccoc2)nc2cnccc21 [SB-733887] | 0% |
| Cc1cccc(-c2cc(-c3c[nH]nc3-c3ccccn3)ccn2)c1 [GW679395] | 0% |
| Nc1ncnc2c1ncn2-c1cccc(F)c1 [SKF-97560] | 0% |
| CN1C(=O)C(Nc2ccccc2)=C(c2ccccc2)C1=O [SB-300079] | 0% |
| OCCCNc1nccc(-c2c(-c3cccc(C(F)(F)F)c3)nn3cc(C(F)(F)F)ccc23)n1 [GW630813] | 0% |
| COc1ccc(-c2cc3c(C)nc(N)nc3n([C@H]3CC[C@H](OCCO)CC3)c2=O)cn1 | 1% |
